A short description of test [1]: Viability qHTS for spleen associated tyrosine kinase inhibitor (SYKi) naive MV4-11 cells (AID 1963823). Also: nearly all actives have a fitted effect of over 40% in size. An outline of the steps: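 Luminescence from CellTiter-Glo, developed 10 min at room temperature, gave viability of MV4-11 cells never exposed to SYK inhibitor. Cells (500/well) had been incubated with compounds for 72 hr under standard culture conditions.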
A short description of test [2]: Viability qHTS for spleen associated tyrosine kinase inhibitor (SYKi) drug resistant MV4-11 cells (AID 1963824). Also: nearly all actives have a fitted effect of over 35% in size. Put shortly: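 SYK-inhibitor-resistant MV4-11 AML cells were seeded at 500 per well onto compound and cultured 72 hours (37 °C, 5% CO2). CellTiter-Glo was then added, and after 10 min at room temperature, luminescence gave viability.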

Structures are written as SMILES. Records with an inconclusive call do not appear. A number with no mark means an inactive call. Calls of active or inactive are those of the source. Calls follow the shape of the dose curve; as a rule, active = well fitted cell-killing curve with a large enough effect; inconclusive = small, poorly fitted or top-dose-only effect, or effect the other way; inactive = no such curve, though single readings can be large or run the other way.

This is an account of results in PubChem BioAssay (NCATS).
Potency is read from the fitted curve at half-maximal effect.

`C[C@]12CCC[C@](C)(C(=O)O)C1CCC13C=C(CO)C(CCC12)C3` (some centres undefined): the Potency result in test [1] and in test [2] was “inactive” throughout.

Turning to `C=C1CCC2C(C)(CO[C@@H]3O[C@H](CO)[C@@H](O)[C@H](O)[C@H]3O)C(O)CCC2(C)C1C(=O)CC1=CCOC1=O` (some centres undefined), the Potency entry in test [1] and in test [2] was “inactive” in each case.

On to `CC(C)(O)C1CC=C(C(=O)OC[C@H]2O[C@@H](OC(=O)C3=CCC(C(C)(C)O)CC3)[C@H](O)[C@@H](O)[C@@H]2O)CC1` (some centres undefined), for which the Potency result in test [1] and in test [2] was “inactive” each time.

In the case of `CCN(CC)Cc1cccc(/C=C/c2nc3ccc(F)cc3c(=O)n2-c2ccccc2Cl)n1`, the Potency is 11.6 µM (active) in test [1] and 9.2 µM (active) in test [2].

Turning to `CCC(C)CNCC(=O)N1CCC2SC=CC2C1COc1cccc(C)c1` (centres undefined), the Potency was 11.6 µM (active) in test [1] and 10.3 µM (active) in test [2].

For `CC(=O)O[C@@H]1[C@H](OC(C)=O)C[C@@]2(C)C(CC[C@@H](C)[C@]23Cc2c(O)cc4c(c2O3)CN([C@@H](CCC(=O)O)C(=O)O)C4=O)C1(C)C` (some centres undefined), the Potency entry in test [1] and in test [2] was “inactive” each time.

As to `N=C(N)c1ccc2nc(-c3cc(CC(=O)NC(CC(=O)O)C(=O)O)cc(-c4cc(S(N)(=O)=O)ccc4O)c3O)[nH]c2c1` (centres undefined), the Potency entry in test [1] and in test [2] was “inactive” throughout.

For `CC[C@H](C)/C=C(C)/C=C/C1=CC2=C(Cl)C(=O)[C@](C)(O)[C@H](OC(C)=O)[C@H]2CO1`, the Potency was 12.8 µM (active) in test [1] and 7.18 µM (active) in test [2].

Consider `O=C1C(Cc2ccc(O)cc2)N2C(=O)CCN(C(=O)NCc3ccccc3)C2CN1Cc1cccc2ccccc12` (centres undefined), for which the results for the Potency in test [1] and in test [2] were 1.46 µM (active) and 1.84 µM (active), respectively.

As for `COc1ccc(/C=C/C(=O)O[C@@H]2[C@@H](O)[C@H](C)O[C@@H](O[C@H]3[C@@H]4C=CO[C@@H](O[C@H]5O[C@@H](CO)[C@H](O)[C@@H](O)[C@@H]5O)[C@@H]4[C@@]4(CO)O[C@@H]34)[C@@H]2OC(C)=O)cc1`, the Potency result in test [1] and in test [2] was “inactive” throughout.

Turning to `CNCCC=C1c2ccccc2CCc2ccccc21`, the Potency in test [1] was 11.6 µM (active); in test [2], 14.6 µM (active).

With `Cc1cc(C)c(Nc2ccnc(Nc3ccc(C#N)cc3)n2)c(C)c1`, the Potency is 2.31 µM (active) in test [1] and 4.11 µM (active) in test [2].

As to `O=C(O)c1cc(O[C@@H]2O[C@H](CO)[C@@H](O)[C@H](O)[C@H]2O)ccc1O`, the Potency entry in test [1] and in test [2] was “inactive” throughout.

As to `CC1(O)CC(O)C2C(C(=O)O)=COC(OC3OC(CO)C(O)C(O)C3OC(=O)/C=C/c3ccc(O)cc3)C21` (centres undefined), the Potency result in test [1] and in test [2] was “inactive” in each case.

As for `O=C(NS(=O)(=O)c1ccc(Br)s1)c1ccc(Cl)cc1Cl`, the Potency in test [1] is 7.31 µM (active); in test [2], 9.2 µM (active).

Take `CS(=O)(=O)c1ccc([C@@H](C[C@H]2CCC(=O)C2)C(=O)Nc2cnccn2)cc1Cl`: the Potency in test [1] and in test [2] was 15.8 µM (active) throughout.

Consider `N#CC(=C(/N)Sc1ccccc1N)/C(C#N)=C(/N)Sc1ccccc1N`, for which the figures for the Potency in test [1] and in test [2] were 10.3 µM (active) and 7.31 µM (active), respectively.

`C/C=C/C=C/C(CC(=O)O)Nc1ccc(C=O)cc1` (centres undefined): the Potency entry in test [1] and in test [2] was “inactive” throughout.

`C=C1C(=O)OC2/C=C(\C)CC/C=C(\C)CC(OC(C)=O)C12` (centres undefined): the Potency in test [1] and in test [2] was 2.59 µM (active) each time.

In the case of `C=C(C(=O)O)C1CCC2(C)CCCC(C)(O)C2C1` (centres undefined), the Potency entry in test [1] and in test [2] was “inactive” in each case.

Take `O=C(c1c(F)ccc(NS(=O)(=O)N2CC[C@@H](F)C2)c1F)c1c[nH]c2ncc(-c3cnc(C4CC4)nc3)cc12`: the Potency is 6.51 µM (active) in test [1] and 8.2 µM (active) in test [2].

For the molecule `CC1=C(C)C(=O)OC(C(C)C2CCC3C4CC=C5CC(OC6OC(COC7OC(CO)C(O)C(O)C7O)C(O)C(O)C6O)CC(O)C5(C)C4CCC23C)C1` (centres undefined), the Potency result in test [1] and in test [2] was “inactive” in each case.

Consider `CC(=O)O[C@H]1[C@H](C)[C@@H](O)[C@H]2[C@@H]1C=C(C(=O)O)[C@H]1C[C@@H]3[C@H]([C@H]21)[C@H]1C(=O)O[C@@H]2CC[C@@]3(C)O[C@]1(O)[C@@H]2C`, for which the Potency entry in test [1] and in test [2] was “inactive” throughout.

In the case of `O=c1cc(-c2ccc(O)cc2)oc2cc(OC3OC(CO)C(O)C(O)C3O)c(C3OC(CO)C(O)C(O)C3O)c(O)c12` (centres undefined), the Potency result in test [1] and in test [2] was “inactive” each time.

On to `CCOc1cc(CNC2CCCC2)cc(Cl)c1OCc1ccc(Cl)cc1`, for which the figures for the Potency in test [1] and in test [2] were 4.61 µM (active) and 5.8 µM (active), respectively.

`CC1(C)CCC[C@@]2(C)C1[C@H](OC(=O)/C=C/C=C/C(=O)O)C=C1COC(=O)[C@@]12O` (some centres undefined): the Potency result in test [1] and in test [2] was “inactive” each time.

Consider `CC1(C)CC[C@]2(C(=O)O[C@@H]3O[C@H](CO)[C@@H](O)[C@H](O)[C@H]3O)CC[C@]3(C)C(=CCC4[C@@]5(C)C[C@@H](O)[C@H](O)[C@](C)(C=O)C5CC[C@]43C)[C@@H]2[C@@H]1O` (some centres undefined), for which the Potency entry in test [1] and in test [2] was “inactive” in each case.
